Measurements reported in PubChem BioAssay (Tox21).
Results filed as inconclusive are left out. Activity calls are given as the source filed them. The call rests on the fitted dose curve; in most records, active means well fitted curve in the direction sought with a large enough effect in the repeat runs; inconclusive means weak or mixed curves; inactive means no such curve, though single readings can be large; an effect the other way counts as inactive or inconclusive.

Assays:
[1] = qHTS RealTime-Glo MT Cell Viability Assay in HepG2 cells - 24 hour (AID 1224867); further: nearly all actives have a fitted effect of over 50% in size
Summary of the method: (§1)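 HepG2 cells (600/well) were dispensed with RealTime-Glo reagents, incubated 5 h at 37 °C, then treated with compounds in DMSO for up to 40 h. Nonlytic NanoLuc luminescence reflecting viable cells was read at each stated time point.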

[2] = qHTS RealTime-Glo MT Cell Viability Assay in HEK293 cells - 32 hour (AID 1224868); further: top concentration of the series differs between compounds; nearly all actives have a fitted effect of over 50% in size
Summary of the method: (§2)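 HEK293 cells seeded with NanoLuc/prosubstrate reagent, rested 5 h at 37 C, then dosed and kept at 37 C up to 40 h. Nonlytic real-time luminescence from viable cells read at 0, 8, 16, 24, 32 and 40 h.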

[3] = A CellTox Green Cytotoxicity Assay to monitor cytotoxicity in HEK293 cells - 0 hour (AID 1224869); further: nearly all actives have a fitted effect of over 50% in size
Summary of the method: (§3)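 Cells (HEK293, 600/well) and dye reagent are dispensed together. After 5 h at 37 C, 23 nL compound is pinned in. Plates stay at 37 C for 40 h with fluorescence read at 0h, 8h, 16h, 24h, 32h and 40h.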

[4] = qHTS RealTime-Glo MT Cell Viability Assay in HepG2 cells - 40 hour (AID 1224870); further: nearly all actives have a fitted effect of over 50% in size
Summary of the method: (§4)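 HepG2 cells (600/well) mixed with RealTime-Glo MT reagent, settled 5 h at 37 C/5% CO2 before compound addition. Nonlytic NanoLuc luminescence from viable-cell prosubstrate reduction read repeatedly during 40 h treatment at 37 C.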

[5] = A CellTox Green Cytotoxicity Assay to monitor cytotoxicity in HEK293 cells - 40 hour (AID 1224871); further: nearly all actives have a fitted effect of over 45% in size
Summary of the method: as §3

[6] = qHTS RealTime-Glo MT Cell Viability Assay in HEK293 cells - 16 hour (AID 1224872)
Summary of the method: as §2

[7] = qHTS RealTime-Glo MT Cell Viability Assay in HepG2 cells - 8 hour (AID 1224873); further: nearly all actives have a fitted effect of over 55% in size
Summary of the method: as §4

[8] = A CellTox Green Cytotoxicity Assay to monitor cytotoxicity in HEK293 cells - 24 hour (AID 1224875); further: series mostly up to about 77 µM; nearly all actives have a fitted effect of over 45% in size
Summary of the method: as §3

[9] = A CellTox Green Cytotoxicity Assay to monitor cytotoxicity in HepG2 cells - 16 hour (AID 1224876); further: nearly all actives have a fitted effect of over 45% in size
Summary of the method: (§5)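 Cells and non-lytic dye reagent are dispensed together (600 HepG2 cells/well) and incubated 5 h before DMSO compound transfer. Kinetic fluorescence is then recorded in the same wells during 40 h at 37 C.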

[10] = qHTS RealTime-Glo MT Cell Viability Assay in HepG2 cells - 32 hour (AID 1224877); further: nearly all actives have a fitted effect of over 55% in size
Summary of the method: as §1

[11] = A CellTox Green Cytotoxicity Assay to monitor cytotoxicity in HepG2 cells - 24 hour (AID 1224878); further: nearly all actives have a fitted effect of over 45% in size
Summary of the method: as §5

[12] = A CellTox Green Cytotoxicity Assay to monitor cytotoxicity in HepG2 cells - 40 hour (AID 1224879); further: nearly all actives have a fitted effect of over 40% in size
Summary of the method: as §5

[13] = qHTS RealTime-Glo MT Cell Viability Assay in HEK293 cells - 0 hour (AID 1224880)
Summary of the method: (§6)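 Real-time viability in HEK293: signal arises when living cells convert a prosubstrate for NanoLuc in the medium, so luminescence tracks viable cell number. Compound (23 nL, DMSO) added 5 h post-seeding; kinetic reads at 0–40 h, 37 C.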

[14] = A CellTox Green Cytotoxicity Assay to monitor cytotoxicity in HEK293 cells - 32 hour (AID 1224881); further: nearly all actives have a fitted effect of over 40% in size
Summary of the method: as §3

[15] = A CellTox Green Cytotoxicity Assay to monitor cytotoxicity in HepG2 cells - 0 hour (AID 1224882); further: nearly all actives have a fitted effect of over 35% in size
Summary of the method: as §5

[16] = A CellTox Green Cytotoxicity Assay to monitor cytotoxicity in HepG2 cells - 32 hour (AID 1224883); further: nearly all actives have a fitted effect of over 50% in size
Summary of the method: as §5

[17] = A CellTox Green Cytotoxicity Assay to monitor cytotoxicity in HEK293 cells - 8 hour (AID 1224884); further: nearly all actives have a fitted effect of over 35% in size
Summary of the method: as §3

[18] = qHTS RealTime-Glo MT Cell Viability Assay in HepG2 cells - 16 hour (AID 1224885); further: nearly all actives have a fitted effect of over 50% in size
Summary of the method: as §1

[19] = qHTS RealTime-Glo MT Cell Viability Assay in HEK293 cells - 24 hour (AID 1224886)
Summary of the method: as §2

[20] = qHTS RealTime-Glo MT Cell Viability Assay in HEK293 cells - 40 hour (AID 1224874); conditions: RealTime-Glo luminescence; max response: hits give low values; further: nearly all actives have a fitted effect of over 50% in size
Summary of the method: as §6
On the % scale 0 is the no-effect control and ±100 the full control effect.

C=CCN1C[C@H](C(=O)N(CCCN(C)C)C(=O)NCC)C[C@@H]2c3cccc4[nH]cc(c34)C[C@H]21
inactive: outcome [1] | Potency [2] | Potency [3] | outcome [4] | Potency [5] | Potency [6] | outcome [7] | Potency [8] | Potency [9] | outcome [10] | Potency [11] | Potency [12] | Potency [13] | Potency [14] | Potency [15] | Potency [16] | Potency [17] | outcome [18] | Potency [19]

Cc1ccnc(N)c1
inactive: outcome [1] | Potency [2] | Potency [3] | outcome [4] | Potency [5] | Potency [6] | outcome [7] | Potency [8] | Potency [9] | Potency [11] | Potency [12] | Potency [13] | Potency [14] | Potency [15] | Potency [16] | Potency [17] | outcome [18] | Potency [19]

COc1nc(N)nc2nc[nH]c12
inactive: outcome [1] | Potency [2] | Potency [3] | outcome [4] | Potency [5] | outcome [7] | max response [20] -26% | Potency [8] | Potency [9] | outcome [10] | Potency [11] | Potency [12] | Potency [13] | Potency [14] | Potency [15] | Potency [16] | Potency [17] | outcome [18]

c1ccc2cnccc2c1
inactive: outcome [1] | Potency [2] | Potency [3] | outcome [4] | Potency [5] | outcome [7] | max response [20] 9.26% | Potency [8] | Potency [9] | outcome [10] | Potency [11] | Potency [12] | Potency [13] | Potency [14] | Potency [15] | Potency [16] | Potency [17] | outcome [18] | Potency [19]

C[C@@H](O)C(=O)O
inactive: outcome [1] | Potency [2] | Potency [3] | outcome [4] | Potency [5] | Potency [6] | outcome [7] | Potency [8] | Potency [9] | Potency [11] | Potency [12] | Potency [13] | Potency [14] | Potency [15] | Potency [16] | Potency [17] | outcome [18] | Potency [19]

CCCCCC(C)O (stereo unspecified)
inactive: outcome [1] | Potency [2] | Potency [3] | outcome [4] | Potency [5] | Potency [6] | outcome [7] | Potency [8] | Potency [9] | outcome [10] | Potency [11] | Potency [12] | Potency [13] | Potency [14] | Potency [15] | Potency [16] | Potency [17] | outcome [18] | Potency [19]

CC(S)C(C)S (stereo unspecified)
inactive: outcome [1] | Potency [2] | Potency [3] | outcome [4] | Potency [5] | outcome [7] | max response [20] 7.38% | Potency [8] | Potency [9] | Potency [11] | Potency [12] | Potency [13] | Potency [14] | Potency [15] | Potency [16] | Potency [17] | outcome [18] | Potency [19]

O=C(CCCCC(=O)Nc1c(I)cc(I)c(C(=O)O)c1I)Nc1c(I)cc(I)c(C(=O)O)c1I
inactive: outcome [1] | Potency [2] | Potency [3] | outcome [4] | Potency [5] | Potency [6] | outcome [7] | Potency [8] | Potency [9] | Potency [11] | Potency [12] | Potency [13] | Potency [14] | Potency [15] | Potency [16] | Potency [17] | outcome [18] | Potency [19]

O=C(NCN1CCOCC1)c1cnccn1
inactive: outcome [1] | Potency [2] | Potency [3] | outcome [4] | Potency [5] | outcome [7] | max response [20] 2.14% | Potency [8] | Potency [9] | outcome [10] | Potency [11] | Potency [12] | Potency [13] | Potency [14] | Potency [15] | Potency [16] | Potency [17] | outcome [18] | Potency [19]

CN(C)CCN(C)CCO
inactive: outcome [1] | Potency [2] | Potency [3] | outcome [4] | Potency [5] | Potency [6] | outcome [7] | Potency [8] | Potency [9] | outcome [10] | Potency [11] | Potency [12] | Potency [13] | Potency [14] | Potency [15] | Potency [16] | Potency [17] | outcome [18] | Potency [19]

NCCOCCN
inactive: outcome [1] | Potency [2] | Potency [3] | outcome [4] | Potency [5] | outcome [7] | max response [20] 1.68% | Potency [8] | Potency [9] | Potency [11] | Potency [12] | Potency [13] | Potency [14] | Potency [15] | Potency [16] | Potency [17] | outcome [18] | Potency [19]

O=C1CCCCO1
inactive: outcome [1] | Potency [2] | Potency [3] | outcome [4] | Potency [5] | outcome [7] | max response [20] 1.35% | Potency [8] | Potency [9] | outcome [10] | Potency [11] | Potency [12] | Potency [13] | Potency [14] | Potency [15] | Potency [16] | Potency [17] | outcome [18] | Potency [19]

OC1(c2ccc(Cl)cc2)CCNCC1
inactive: outcome [1] | Potency [2] | Potency [3] | outcome [4] | Potency [5] | outcome [7] | max response [20] 3.5% | Potency [8] | Potency [9] | outcome [10] | Potency [11] | Potency [12] | Potency [13] | Potency [14] | Potency [15] | Potency [16] | Potency [17] | outcome [18] | Potency [19]
